Tests used:
Test in all cases: log2 ratio of Biotin-Ahx-Ub-VS probe labelling (fragment/DMSO); higher = less target engagement (more negative = stronger competition), active = hit call of the paper (q ≤ 0.05, log2 ratio ≤ -1)
Settings in all cases: compound concentration: 200 uM; treatment time: 3 h
USP42 = target: T1, USP42 (UniProt Q9H9J4)
T1 sequence (whole entry): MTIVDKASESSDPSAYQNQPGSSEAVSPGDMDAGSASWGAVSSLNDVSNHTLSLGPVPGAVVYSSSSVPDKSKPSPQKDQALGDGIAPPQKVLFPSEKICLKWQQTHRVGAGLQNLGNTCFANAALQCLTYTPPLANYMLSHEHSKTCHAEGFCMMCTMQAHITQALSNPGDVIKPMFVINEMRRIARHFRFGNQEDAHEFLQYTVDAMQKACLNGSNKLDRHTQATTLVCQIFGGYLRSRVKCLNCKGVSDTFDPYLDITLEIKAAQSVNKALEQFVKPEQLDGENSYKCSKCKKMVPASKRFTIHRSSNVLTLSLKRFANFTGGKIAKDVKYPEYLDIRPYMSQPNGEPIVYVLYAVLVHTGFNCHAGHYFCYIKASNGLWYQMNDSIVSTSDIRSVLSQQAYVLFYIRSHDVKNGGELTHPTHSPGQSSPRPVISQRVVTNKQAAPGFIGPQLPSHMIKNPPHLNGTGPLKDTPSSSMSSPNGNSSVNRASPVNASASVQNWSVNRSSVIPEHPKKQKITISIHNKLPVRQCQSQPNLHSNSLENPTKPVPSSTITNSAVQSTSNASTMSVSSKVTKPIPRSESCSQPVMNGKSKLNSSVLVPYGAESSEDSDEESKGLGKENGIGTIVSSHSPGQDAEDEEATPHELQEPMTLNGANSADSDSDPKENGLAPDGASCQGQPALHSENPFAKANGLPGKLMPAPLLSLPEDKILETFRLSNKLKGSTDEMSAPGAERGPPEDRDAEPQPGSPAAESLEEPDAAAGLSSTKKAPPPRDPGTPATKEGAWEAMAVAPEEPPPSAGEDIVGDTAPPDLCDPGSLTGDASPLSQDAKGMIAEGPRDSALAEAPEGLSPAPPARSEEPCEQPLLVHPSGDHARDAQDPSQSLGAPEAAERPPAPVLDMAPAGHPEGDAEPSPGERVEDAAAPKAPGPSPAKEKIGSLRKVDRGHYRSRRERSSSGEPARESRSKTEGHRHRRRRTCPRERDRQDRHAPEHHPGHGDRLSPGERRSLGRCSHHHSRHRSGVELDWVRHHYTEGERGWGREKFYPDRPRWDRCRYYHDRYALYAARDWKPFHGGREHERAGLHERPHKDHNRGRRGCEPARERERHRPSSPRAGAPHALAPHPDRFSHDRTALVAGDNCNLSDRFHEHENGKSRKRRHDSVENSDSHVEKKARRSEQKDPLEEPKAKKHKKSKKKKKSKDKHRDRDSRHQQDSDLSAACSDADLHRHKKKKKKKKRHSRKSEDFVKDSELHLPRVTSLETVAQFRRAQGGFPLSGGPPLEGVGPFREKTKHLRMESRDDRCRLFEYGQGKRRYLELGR
Outline: (§1)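 HEK293T lysate (495 µg per sample, in Tris/CHAPS/IGEPAL buffer with protease inhibitors) was exposed in triplicate for 3 h to fragment at 200 µM or to vehicle, then to Biotin-Ahx-Ub-VS at 0.5 µM final for 1 h. Labelled DUBs were enriched on NeutrAvidin, digested with LysC and trypsin, and analysed by diaPASEF LC-MS/MS. Spectronaut label-free quantities were normalised to the global median, and values are average log2 ratios of fragment over vehicle from an unpaired t-test. Only proteins with ≥2 unique peptides were used.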

USP46 = USP46 (UniProt P62068)
Outline: as §1

USP47 = target: T2, USP47 (UniProt Q96K76)
T2 sequence (whole entry): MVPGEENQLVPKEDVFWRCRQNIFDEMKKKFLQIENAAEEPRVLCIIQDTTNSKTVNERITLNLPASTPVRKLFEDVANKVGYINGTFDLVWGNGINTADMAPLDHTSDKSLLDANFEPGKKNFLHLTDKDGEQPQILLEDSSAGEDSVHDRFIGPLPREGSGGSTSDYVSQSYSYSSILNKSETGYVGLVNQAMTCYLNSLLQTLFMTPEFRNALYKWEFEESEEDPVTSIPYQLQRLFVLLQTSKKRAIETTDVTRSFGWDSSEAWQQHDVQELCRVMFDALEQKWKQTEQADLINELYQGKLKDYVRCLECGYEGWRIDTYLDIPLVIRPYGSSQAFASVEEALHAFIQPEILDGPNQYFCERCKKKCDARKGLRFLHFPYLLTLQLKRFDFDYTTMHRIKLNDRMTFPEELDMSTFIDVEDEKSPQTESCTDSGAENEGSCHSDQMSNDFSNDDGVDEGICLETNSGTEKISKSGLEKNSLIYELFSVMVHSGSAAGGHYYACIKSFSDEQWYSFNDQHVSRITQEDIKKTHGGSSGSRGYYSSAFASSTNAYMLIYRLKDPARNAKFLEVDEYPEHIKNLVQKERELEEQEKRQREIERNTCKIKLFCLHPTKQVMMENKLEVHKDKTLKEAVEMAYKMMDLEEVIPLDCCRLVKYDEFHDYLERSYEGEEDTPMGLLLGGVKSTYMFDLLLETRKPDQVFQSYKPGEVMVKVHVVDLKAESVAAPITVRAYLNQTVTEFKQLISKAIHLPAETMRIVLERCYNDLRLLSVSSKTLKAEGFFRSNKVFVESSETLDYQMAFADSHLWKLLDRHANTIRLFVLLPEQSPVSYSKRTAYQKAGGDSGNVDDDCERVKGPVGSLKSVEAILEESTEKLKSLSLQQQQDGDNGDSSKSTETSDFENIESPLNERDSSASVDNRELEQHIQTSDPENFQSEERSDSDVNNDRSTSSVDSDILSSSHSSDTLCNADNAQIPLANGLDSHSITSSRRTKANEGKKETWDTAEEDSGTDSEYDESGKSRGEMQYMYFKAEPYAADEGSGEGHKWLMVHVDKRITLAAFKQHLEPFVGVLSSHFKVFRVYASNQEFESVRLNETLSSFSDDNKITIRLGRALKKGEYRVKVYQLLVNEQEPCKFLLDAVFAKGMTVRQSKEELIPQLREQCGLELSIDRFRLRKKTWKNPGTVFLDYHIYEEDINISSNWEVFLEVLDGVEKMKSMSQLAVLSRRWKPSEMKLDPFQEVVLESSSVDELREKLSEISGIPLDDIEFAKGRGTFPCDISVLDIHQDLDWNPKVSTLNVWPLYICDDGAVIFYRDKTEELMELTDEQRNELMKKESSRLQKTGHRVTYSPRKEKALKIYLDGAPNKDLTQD
Outline: as §1

USP48 = target: T3, USP48 (UniProt Q86UV5)
T3 sequence (whole entry): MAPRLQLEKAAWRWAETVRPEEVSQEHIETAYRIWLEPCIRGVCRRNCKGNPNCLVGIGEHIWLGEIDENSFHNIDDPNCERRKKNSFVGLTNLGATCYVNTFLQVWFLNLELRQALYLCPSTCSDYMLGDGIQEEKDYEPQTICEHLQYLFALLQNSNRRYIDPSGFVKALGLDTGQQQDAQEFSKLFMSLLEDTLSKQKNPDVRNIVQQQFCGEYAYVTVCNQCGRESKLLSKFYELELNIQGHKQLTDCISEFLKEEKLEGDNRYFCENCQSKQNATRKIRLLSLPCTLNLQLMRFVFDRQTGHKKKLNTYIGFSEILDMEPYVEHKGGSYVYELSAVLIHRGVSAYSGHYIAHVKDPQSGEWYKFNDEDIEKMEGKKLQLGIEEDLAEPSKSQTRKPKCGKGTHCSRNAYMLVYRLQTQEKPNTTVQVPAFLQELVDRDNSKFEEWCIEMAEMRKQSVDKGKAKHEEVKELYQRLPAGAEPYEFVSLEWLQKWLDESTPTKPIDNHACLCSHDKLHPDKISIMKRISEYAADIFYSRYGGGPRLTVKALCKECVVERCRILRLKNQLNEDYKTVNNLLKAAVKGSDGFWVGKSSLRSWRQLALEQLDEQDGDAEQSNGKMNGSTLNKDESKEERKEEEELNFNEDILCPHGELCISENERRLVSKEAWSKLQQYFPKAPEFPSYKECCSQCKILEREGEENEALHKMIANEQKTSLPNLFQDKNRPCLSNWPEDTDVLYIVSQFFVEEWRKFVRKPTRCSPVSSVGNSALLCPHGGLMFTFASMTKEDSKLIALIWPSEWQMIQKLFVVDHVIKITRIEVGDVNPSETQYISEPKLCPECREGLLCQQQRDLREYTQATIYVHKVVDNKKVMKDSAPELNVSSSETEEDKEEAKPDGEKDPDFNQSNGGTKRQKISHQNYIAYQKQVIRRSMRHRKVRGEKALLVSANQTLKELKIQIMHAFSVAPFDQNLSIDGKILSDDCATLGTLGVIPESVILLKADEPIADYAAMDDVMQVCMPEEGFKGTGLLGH
Outline: as §1

USP5 = target: T4, USP5 (UniProt P45974)
T4 sequence (whole entry): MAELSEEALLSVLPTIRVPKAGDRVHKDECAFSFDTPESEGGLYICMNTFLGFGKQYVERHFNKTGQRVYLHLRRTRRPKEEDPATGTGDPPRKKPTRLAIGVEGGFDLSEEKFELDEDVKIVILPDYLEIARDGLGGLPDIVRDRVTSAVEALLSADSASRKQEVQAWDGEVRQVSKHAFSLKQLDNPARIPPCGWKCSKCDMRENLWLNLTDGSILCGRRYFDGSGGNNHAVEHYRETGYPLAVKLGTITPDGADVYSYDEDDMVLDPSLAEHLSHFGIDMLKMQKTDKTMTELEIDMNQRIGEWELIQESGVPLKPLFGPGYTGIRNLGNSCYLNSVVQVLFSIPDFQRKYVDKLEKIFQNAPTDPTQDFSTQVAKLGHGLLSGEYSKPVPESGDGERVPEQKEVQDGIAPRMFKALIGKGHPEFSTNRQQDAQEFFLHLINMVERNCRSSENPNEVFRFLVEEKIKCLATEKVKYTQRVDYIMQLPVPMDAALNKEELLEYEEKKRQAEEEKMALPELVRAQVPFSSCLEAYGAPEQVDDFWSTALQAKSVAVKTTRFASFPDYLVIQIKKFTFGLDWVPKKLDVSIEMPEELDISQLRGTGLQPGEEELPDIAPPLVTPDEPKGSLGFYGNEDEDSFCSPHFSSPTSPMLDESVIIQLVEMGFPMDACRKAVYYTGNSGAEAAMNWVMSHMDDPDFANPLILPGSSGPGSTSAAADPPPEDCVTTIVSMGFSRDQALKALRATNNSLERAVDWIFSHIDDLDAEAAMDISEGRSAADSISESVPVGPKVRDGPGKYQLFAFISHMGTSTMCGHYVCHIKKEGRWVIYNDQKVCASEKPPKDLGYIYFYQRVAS
Outline: as §1

USP54 = USP54 (UniProt Q70EL1)
Outline: as §1

USP7 = USP7 (UniProt Q93009)
Outline: as §1

USP8 = target: T5, USP8 (UniProt P40818)
T5 sequence (whole entry): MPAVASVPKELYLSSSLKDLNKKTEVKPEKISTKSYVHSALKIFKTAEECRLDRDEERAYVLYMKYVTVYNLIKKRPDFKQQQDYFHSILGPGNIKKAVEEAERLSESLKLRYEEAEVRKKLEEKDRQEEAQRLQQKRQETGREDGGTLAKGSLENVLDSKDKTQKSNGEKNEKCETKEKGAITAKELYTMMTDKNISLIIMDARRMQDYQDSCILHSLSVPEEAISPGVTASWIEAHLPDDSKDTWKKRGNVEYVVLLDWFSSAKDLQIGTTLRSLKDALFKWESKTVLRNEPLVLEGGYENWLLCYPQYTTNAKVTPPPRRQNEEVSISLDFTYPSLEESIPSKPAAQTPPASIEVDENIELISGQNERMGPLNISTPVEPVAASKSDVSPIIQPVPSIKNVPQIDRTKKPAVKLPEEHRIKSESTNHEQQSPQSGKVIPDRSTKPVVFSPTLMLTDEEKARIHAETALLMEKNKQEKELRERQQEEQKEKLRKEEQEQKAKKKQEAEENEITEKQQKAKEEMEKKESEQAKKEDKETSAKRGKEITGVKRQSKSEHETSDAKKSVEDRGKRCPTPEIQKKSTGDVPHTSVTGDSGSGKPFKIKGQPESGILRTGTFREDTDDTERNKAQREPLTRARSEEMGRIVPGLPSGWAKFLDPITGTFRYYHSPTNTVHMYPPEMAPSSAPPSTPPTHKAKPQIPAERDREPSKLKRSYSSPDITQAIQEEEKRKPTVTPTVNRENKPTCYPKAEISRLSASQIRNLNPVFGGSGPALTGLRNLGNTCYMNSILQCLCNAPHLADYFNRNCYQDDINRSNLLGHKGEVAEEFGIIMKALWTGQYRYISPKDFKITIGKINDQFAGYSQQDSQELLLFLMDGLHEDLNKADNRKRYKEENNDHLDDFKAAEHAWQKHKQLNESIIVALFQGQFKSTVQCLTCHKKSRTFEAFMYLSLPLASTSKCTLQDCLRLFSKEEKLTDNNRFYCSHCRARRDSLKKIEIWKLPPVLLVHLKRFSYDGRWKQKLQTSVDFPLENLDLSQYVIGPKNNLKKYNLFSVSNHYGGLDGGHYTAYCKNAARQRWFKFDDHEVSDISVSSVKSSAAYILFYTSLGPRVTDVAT
Outline: as §1

Measured: log2 ratio of Biotin-Ahx-Ub-VS probe labelling

USP7, sequence (Q93009 whole entry, looked up): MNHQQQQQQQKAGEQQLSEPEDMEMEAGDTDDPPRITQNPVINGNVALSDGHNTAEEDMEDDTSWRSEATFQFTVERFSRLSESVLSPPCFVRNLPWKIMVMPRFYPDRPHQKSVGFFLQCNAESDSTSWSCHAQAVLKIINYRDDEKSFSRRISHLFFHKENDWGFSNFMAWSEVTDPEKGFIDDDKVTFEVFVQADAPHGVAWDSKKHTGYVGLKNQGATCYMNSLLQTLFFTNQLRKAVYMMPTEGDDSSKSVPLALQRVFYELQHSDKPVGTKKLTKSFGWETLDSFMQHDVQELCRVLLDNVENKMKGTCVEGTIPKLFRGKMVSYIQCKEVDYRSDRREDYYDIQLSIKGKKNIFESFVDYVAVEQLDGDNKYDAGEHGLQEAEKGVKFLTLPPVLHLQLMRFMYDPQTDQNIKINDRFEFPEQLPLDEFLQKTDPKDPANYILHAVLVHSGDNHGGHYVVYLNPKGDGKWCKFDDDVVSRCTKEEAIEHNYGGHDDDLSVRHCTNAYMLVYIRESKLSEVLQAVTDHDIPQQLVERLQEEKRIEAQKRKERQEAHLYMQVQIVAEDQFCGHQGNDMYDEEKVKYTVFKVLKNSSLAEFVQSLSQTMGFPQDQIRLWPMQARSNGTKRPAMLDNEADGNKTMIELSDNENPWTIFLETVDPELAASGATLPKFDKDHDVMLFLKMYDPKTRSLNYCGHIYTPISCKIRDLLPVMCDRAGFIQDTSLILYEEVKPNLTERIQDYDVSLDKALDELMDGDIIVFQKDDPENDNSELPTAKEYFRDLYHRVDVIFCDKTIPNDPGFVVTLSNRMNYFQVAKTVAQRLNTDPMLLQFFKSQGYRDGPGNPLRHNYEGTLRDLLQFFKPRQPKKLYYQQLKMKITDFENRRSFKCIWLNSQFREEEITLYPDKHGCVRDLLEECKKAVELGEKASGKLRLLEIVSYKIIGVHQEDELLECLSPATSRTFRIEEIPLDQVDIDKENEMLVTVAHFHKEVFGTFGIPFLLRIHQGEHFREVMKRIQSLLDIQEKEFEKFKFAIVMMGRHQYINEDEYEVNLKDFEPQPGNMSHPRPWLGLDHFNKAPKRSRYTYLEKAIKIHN
USP46, sequence (P62068 whole entry): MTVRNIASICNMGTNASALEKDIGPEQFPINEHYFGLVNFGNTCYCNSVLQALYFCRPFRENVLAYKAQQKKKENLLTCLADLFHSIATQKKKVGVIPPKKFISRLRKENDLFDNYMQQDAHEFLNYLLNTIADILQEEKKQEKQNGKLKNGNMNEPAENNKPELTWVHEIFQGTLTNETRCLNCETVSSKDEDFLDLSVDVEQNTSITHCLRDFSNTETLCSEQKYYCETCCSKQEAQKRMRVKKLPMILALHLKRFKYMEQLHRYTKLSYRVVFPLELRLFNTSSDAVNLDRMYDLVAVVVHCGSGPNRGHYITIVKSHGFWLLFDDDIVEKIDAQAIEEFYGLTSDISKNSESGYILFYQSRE
USP54, sequence (Q70EL1 whole entry): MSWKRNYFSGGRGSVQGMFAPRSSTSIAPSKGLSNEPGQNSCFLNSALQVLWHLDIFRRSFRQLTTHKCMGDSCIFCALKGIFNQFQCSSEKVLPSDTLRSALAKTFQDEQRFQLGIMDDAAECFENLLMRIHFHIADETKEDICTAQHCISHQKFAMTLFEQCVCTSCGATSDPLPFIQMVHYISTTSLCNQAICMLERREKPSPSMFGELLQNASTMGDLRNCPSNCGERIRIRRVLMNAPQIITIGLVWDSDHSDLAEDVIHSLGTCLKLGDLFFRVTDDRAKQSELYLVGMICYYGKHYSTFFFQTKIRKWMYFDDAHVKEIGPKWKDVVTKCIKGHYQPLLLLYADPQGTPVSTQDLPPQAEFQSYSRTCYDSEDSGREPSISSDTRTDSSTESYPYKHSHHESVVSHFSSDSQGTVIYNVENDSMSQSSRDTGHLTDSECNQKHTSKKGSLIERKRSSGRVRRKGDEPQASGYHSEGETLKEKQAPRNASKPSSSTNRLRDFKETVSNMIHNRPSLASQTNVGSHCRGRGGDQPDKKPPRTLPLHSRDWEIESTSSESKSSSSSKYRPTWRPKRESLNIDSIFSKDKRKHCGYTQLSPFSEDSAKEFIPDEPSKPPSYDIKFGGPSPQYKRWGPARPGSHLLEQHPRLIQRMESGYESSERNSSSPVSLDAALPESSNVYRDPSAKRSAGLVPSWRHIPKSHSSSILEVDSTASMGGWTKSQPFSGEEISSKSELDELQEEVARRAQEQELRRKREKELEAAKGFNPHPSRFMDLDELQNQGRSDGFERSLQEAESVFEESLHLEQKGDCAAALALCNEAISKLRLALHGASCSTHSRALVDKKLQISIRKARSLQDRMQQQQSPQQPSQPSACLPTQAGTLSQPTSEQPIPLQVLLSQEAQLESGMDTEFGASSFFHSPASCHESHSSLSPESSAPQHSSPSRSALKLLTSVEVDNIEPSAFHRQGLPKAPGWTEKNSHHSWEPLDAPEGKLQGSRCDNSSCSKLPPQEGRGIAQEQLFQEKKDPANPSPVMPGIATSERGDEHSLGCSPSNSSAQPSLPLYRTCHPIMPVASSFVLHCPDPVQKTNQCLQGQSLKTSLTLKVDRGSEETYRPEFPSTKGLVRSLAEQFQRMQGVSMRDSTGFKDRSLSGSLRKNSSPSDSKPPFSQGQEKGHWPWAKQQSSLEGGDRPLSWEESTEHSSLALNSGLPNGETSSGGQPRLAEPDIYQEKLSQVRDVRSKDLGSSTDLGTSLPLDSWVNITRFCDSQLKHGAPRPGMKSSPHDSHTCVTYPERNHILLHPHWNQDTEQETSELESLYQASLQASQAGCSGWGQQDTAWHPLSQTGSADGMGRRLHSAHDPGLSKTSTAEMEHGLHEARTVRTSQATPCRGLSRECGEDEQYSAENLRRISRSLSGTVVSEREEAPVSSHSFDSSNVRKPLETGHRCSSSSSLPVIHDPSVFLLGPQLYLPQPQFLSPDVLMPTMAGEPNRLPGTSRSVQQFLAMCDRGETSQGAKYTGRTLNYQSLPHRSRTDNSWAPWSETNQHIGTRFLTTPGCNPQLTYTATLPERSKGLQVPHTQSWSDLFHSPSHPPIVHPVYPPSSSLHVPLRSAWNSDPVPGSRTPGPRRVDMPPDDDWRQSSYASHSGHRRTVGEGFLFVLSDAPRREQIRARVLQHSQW

Cc1ccccc1C1(CNC(=O)CCl)CCOCC1
inactive: USP42 -0.0942 | USP46 0.0453 | USP47 -0.619 | USP48 -0.295 | USP5 0.17 | USP54 0.35 | USP7 -0.102 | USP8 -0.0708

Reference: the supplement of paper PMC11732987, “Enantioselective OTUD7B fragment discovery through chemoproteomics screening and high-throughput optimisation” (Communications Chemistry, 2025)
